Percent Effect and PXC50 data for five compounds are collected here from ChEMBL document CHEMBL3988442, “University of Dundee, Small-Polar-MMV Screening Library” (2021).

The target of experiment [1] is Protein translocase subunit SecA (Escherichia coli (strain K12)) (UniProt P10408). The experiment can be described thus: Assay to Identify E. coli SecA ATPase Inhibitors. Format: functional. More on the design: scale not given: direction of the effect not stated beside the values. The conditions noted are these: 30 µM.
Protein translocase subunit SecA (Escherichia coli (strain K12)), sequence (P10408 whole entry): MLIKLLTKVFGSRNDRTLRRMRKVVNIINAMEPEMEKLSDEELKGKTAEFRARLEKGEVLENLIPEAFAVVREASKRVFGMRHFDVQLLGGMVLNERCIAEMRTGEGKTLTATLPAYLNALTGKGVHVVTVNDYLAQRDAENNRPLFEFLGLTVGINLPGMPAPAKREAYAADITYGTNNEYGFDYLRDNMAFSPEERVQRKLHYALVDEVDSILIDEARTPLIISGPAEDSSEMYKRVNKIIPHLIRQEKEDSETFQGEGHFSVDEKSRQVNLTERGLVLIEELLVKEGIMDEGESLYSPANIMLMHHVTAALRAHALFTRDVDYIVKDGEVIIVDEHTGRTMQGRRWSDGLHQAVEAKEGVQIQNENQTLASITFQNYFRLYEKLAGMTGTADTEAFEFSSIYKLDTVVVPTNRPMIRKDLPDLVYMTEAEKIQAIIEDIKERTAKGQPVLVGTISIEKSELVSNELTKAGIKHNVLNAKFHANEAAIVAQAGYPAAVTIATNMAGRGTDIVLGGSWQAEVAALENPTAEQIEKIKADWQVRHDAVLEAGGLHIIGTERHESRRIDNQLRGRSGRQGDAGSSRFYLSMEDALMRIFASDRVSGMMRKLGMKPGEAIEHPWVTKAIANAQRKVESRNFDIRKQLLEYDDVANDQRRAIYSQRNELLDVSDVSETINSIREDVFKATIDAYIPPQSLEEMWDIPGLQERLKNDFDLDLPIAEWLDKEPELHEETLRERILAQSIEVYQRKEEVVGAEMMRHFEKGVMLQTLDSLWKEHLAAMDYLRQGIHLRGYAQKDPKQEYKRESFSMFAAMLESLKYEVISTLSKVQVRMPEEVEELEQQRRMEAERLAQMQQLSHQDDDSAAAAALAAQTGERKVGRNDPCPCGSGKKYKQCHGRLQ
Experiment [2] has as its target T1, Ubiquitin-activating enzyme e1, putative (Leishmania donovani (strain BPK282A1)) (UniProt E9BSI1).
T1 sequence (whole entry): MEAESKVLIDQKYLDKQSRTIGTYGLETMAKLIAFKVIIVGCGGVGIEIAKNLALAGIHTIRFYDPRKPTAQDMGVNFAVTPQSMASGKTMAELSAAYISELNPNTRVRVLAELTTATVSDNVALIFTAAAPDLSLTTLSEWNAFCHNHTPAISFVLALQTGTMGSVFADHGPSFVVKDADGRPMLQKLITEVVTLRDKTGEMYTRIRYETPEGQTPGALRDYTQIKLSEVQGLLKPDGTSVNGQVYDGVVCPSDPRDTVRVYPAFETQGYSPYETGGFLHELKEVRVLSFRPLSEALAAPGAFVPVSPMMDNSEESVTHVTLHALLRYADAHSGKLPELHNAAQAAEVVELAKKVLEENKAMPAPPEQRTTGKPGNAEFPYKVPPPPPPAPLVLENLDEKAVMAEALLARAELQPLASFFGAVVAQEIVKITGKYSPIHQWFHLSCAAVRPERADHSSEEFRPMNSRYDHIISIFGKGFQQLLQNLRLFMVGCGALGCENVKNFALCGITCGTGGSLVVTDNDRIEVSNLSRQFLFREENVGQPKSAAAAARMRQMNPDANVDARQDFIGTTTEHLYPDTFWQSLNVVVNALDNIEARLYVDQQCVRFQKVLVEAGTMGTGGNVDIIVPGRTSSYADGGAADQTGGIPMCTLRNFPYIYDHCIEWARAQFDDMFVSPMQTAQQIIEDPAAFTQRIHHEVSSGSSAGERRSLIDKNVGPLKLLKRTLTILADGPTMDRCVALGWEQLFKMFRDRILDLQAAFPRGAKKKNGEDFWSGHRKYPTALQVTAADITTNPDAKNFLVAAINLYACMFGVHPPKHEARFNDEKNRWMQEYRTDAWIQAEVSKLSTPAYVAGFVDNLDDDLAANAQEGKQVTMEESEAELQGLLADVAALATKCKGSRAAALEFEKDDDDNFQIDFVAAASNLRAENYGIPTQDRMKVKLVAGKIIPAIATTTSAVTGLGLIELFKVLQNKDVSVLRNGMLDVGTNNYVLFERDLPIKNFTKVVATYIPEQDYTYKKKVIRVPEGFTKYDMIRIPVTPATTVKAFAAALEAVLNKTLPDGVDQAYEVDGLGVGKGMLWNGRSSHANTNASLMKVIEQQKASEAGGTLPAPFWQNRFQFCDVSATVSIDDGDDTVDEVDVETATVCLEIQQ
The experiment can be described thus: Leishmania donovani Ubiquitin Activating Enzyme (LdE1). Format: functional. More on the design: scale not given: direction of the effect not stated beside the values. The conditions noted are these: 30 µM.

The target in experiment [3] is AMP-activated protein kinase, AMPK (Homo sapiens) (UniProt P54646+O43741+P54619+Q9UGJ0+Q9Y478+Q13131+Q9UGI9). The experiment can be described thus: AMP-dependent Kinase enzyme assay. An in vitro enzyme assay that detects ADP turnover that is directly proportional to AMPK activity. This uses naive AMPK that is activated during the assay with MK-8722. The conditions noted are these: 30 µM. Format: functional. More on the design: scale not given: direction of the effect not stated beside the values.

For experiment [4], the target named is Sialic acid-binding Ig-like lectin 9 (Homo sapiens) (UniProt Q9Y336). The experiment can be described thus: Hs-Siglec9 ALPHAscreen SOP 20170721. Set-up: scale not given: direction of the effect not stated beside the values. The conditions noted are these: 10 µM. On the technique in general: Alpha assays give light when donor and acceptor beads are brought close together.
Sialic acid-binding Ig-like lectin 9 (Homo sapiens), sequence (Q9Y336 whole entry): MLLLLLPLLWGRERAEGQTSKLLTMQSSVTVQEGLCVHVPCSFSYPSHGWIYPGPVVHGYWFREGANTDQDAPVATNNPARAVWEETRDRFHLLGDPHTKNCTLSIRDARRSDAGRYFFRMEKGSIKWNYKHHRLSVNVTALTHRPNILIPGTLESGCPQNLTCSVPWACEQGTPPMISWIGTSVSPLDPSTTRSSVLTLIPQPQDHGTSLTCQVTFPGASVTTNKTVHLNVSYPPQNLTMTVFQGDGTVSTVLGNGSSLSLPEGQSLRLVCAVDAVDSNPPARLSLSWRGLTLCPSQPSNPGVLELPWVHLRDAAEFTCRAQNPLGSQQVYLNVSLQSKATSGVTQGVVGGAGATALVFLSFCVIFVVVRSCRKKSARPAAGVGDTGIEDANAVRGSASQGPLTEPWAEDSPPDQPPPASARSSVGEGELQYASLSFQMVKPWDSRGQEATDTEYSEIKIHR

The test system of another experiment is Trypanosoma cruzi. Description: Trypanosoma cruzi phosphomannomutase and mannose-1-phosphate guanylyltransferase assay. Format: functional. More on the design: scale not given: direction of the effect not stated beside the values. The conditions noted are these: 10 µM.
Experiment [5] deals with T2, Arginase-2, mitochondrial (Homo sapiens) (UniProt P78540).
T2 sequence (whole entry): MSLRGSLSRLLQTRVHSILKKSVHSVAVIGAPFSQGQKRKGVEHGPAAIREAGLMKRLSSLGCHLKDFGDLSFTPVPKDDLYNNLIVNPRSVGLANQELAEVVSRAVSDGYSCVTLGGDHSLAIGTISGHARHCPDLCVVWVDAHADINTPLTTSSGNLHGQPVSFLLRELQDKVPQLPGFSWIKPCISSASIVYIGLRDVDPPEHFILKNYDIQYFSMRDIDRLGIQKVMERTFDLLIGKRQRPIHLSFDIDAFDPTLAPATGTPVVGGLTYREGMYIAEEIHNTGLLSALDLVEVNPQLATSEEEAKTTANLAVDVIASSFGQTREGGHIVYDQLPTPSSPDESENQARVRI
Description: in vitro enzyme assay to detect the production of urea directly proportional to the activity of Arginase II. The format is functional. More on the design: scale not given: in the data most compounds retested in dose-response had high values.

The target of experiment [6] is T3, Proteasome subunit beta (Trypanosoma cruzi) (UniProt O96673).
T3 sequence (whole entry): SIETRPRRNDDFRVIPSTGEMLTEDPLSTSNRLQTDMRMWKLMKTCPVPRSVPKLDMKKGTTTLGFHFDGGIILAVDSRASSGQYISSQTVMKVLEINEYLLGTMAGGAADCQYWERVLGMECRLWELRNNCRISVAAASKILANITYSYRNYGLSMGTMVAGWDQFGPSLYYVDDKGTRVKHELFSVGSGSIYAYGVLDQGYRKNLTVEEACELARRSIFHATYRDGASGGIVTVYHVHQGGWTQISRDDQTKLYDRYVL
The experiment can be described thus: Trypanosoma cruzi proteasome chymotrypsin-like activity (TcProtChymo) assay. The conditions noted are these: 9.37 µM. The format is functional. Set-up: scale not given: in the data most compounds retested in dose-response had high values.

The species entered for the next experiment is Homo sapiens. Description: To identify inhibition of the IFN signalling (Jak-Stat) pathway via expression of an eGFP reporter gene under the control of an IFN-stimulated response element (ISRE) containing MxA promoter. The format is functional. More on the design: scale not given: direction of the effect not stated beside the values. The conditions noted are these: 30 µM. For orientation: A reporter such as luciferase makes a cellular process visible.

In experiment [7] the target is T4, Tyrosyl-tRNA synthetase, putative (Trypanosoma cruzi (strain CL Brener)) (UniProt Q4DSP6).
T4 sequence (whole entry): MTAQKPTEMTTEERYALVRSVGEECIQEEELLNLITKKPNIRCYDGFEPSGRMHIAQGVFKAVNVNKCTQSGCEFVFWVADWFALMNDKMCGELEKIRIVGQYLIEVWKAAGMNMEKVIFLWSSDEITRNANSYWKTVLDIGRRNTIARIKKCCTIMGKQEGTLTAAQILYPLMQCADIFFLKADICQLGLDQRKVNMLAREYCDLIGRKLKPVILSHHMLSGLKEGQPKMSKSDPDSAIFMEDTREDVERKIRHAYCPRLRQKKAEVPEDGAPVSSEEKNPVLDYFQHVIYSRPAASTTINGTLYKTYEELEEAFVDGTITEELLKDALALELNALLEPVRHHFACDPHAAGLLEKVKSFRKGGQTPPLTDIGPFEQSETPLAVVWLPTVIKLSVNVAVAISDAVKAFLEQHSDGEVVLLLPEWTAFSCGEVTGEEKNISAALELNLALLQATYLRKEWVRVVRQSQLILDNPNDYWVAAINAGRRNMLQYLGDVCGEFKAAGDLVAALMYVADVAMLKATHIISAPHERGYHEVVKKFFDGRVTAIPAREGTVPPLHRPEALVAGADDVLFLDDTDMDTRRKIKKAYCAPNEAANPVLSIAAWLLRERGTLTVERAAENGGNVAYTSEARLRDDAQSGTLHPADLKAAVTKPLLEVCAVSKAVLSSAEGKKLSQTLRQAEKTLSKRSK
Description: Trypanosoma cruzi tyrosyl tRNA synthetase (TcYRS) _High Tyrosine SOP. The format is functional. More on the design: scale not given: in the data most compounds retested in dose-response had high values. The conditions noted are these: 30 µM.

Experiment [8] addresses T4, Tyrosyl-tRNA synthetase, putative (Trypanosoma cruzi (strain CL Brener)). Description: Trypanosoma cruzi tyrosyl tRNA synthetase (TcYRS) SOP. The conditions noted are these: 30 µM. Set-up: scale not given: direction of the effect not stated beside the values. Format: functional.
The target of experiment [9] is Chromo domain-containing protein 1 (Saccharomyces cerevisiae (strain ATCC 204508 / S288c) (Baker's yeast)) (UniProt P32657). The experiment can be described thus: ScCHD-1 Enzyme Inhibition Assay. Format: functional. More on the design: scale not given: in the data most compounds retested in dose-response had high values. The conditions noted are these: 30 µM.
Chromo domain-containing protein 1 (Saccharomyces cerevisiae (strain ATCC 204508 / S288c) (Baker's yeast)), sequence (P32657 whole entry, the tested form may be a part): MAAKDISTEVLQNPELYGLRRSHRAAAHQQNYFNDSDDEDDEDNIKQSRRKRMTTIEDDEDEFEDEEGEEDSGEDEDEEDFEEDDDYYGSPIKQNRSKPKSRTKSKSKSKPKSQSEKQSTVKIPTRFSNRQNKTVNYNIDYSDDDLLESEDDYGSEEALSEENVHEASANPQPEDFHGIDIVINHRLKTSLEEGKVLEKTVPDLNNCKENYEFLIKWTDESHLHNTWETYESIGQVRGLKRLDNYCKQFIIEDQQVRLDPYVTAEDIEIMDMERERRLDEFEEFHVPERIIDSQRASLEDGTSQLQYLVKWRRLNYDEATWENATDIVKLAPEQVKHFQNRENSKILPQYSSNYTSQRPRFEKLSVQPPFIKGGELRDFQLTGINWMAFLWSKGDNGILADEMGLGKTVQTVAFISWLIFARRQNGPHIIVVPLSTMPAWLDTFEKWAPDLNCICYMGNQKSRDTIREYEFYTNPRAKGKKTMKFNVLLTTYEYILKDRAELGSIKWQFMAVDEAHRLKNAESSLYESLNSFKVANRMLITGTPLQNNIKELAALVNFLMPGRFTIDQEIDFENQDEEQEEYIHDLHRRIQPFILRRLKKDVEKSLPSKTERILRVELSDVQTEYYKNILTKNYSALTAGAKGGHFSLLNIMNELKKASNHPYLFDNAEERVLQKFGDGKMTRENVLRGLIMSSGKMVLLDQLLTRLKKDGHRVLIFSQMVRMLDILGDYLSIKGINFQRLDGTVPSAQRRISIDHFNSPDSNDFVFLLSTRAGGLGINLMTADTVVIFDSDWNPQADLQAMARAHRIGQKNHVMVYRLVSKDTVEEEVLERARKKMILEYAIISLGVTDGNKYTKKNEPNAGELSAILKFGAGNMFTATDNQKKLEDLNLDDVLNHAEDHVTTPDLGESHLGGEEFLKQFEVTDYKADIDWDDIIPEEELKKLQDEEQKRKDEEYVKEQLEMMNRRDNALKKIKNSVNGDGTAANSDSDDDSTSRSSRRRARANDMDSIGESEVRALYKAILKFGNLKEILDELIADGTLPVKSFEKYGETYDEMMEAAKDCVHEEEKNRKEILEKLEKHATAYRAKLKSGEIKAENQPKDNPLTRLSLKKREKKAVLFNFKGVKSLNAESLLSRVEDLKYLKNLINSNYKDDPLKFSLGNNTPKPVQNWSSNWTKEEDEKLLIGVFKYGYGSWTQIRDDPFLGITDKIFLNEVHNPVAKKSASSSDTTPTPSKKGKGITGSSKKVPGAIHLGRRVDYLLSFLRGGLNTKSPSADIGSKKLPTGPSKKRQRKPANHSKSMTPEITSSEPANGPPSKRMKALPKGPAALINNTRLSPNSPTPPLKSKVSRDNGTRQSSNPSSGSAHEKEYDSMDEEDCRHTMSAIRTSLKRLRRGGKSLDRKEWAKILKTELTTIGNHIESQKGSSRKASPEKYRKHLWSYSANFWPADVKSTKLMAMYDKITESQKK
In experiment [10] the target is T5, Methionyl-tRNA synthetase, putative (Leishmania donovani (strain BPK282A1)) (UniProt E9BF75).
T5 sequence (whole entry): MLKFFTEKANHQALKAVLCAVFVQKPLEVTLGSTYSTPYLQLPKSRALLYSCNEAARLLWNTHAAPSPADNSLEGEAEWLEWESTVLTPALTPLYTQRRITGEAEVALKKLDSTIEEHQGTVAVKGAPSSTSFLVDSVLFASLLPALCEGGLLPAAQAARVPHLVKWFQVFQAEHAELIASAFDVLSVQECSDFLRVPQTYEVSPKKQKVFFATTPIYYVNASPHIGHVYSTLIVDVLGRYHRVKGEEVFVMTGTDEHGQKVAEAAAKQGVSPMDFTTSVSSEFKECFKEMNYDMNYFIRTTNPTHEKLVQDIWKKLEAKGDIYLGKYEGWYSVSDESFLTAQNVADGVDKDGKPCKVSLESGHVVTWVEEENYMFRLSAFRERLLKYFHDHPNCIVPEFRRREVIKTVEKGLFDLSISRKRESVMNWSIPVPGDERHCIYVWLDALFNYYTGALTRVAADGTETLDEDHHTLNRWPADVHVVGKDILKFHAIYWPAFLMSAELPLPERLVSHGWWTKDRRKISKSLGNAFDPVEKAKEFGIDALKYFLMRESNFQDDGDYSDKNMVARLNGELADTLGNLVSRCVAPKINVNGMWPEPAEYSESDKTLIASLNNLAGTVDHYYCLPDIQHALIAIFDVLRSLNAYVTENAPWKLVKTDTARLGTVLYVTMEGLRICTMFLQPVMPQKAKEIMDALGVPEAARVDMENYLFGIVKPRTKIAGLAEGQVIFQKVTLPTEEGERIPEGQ
Description: Leishmania donovani Methionine tRNA synthetase (LdMetRS):v7. Dose response assay. Format: functional. More on the design: conc 80 nM, time 150 minutes.

For some of these results: Entries with a potency or affinity are not part of this list. A value given as a limit tells only on which side of the number the result lay.

For the compound `O=C(Cc1ccccn1)N1CCC2(CC1)CC(Oc1ccccn1)CO2` (stereo unspecified), the Percent Effect was -3.31% in [1]; 10.7% in experiment [2]; 4.11% in [3]; 0.184% in experiment [4]; -1.18% in the experiment with Trypanosoma cruzi; 2.7% in [5] (30 µM). Further, the Percent Effect in experiment [5] (33.3 µM) is -5.36%; in experiment [6], 12.2%; in the experiment listed under Homo sapiens, 12.5%; in experiment [7], 7.45%; in experiment [8], 16.7%; in experiment [9], -7.71%.
As to `Cc1cc(NC(=O)N2CCN(c3nc(C)c(C)s3)CC2)no1`, the Percent Effect in experiment [1] was -4.08%; in experiment [2], -2.7%; in [3] it was 8.59%; in experiment [4], -1.24%; in the experiment on Trypanosoma cruzi it was -4.3%; in [5] (30 µM), 3.78%. For the same compound, the Percent Effect was 0.833% in experiment [5] (33.3 µM); 12.8% in experiment [6]; -8.43% in the experiment filed under Homo sapiens; 5.94% in experiment [7]; 8.54% in experiment [8]; -0.744% in experiment [9].
Turning to `CCCN1CCC(NC(=O)c2ccc(F)cc2I)CC1`, the Percent Effect is -2.2% in experiment [1]; 18.1% in experiment [2]; -6.61% in [3]; 17.7% in experiment [4]; 2.23% in the experiment with Trypanosoma cruzi; 5.95% in experiment [5] (30 µM). For the same compound, the Percent Effect is 24.3% in [5] (33.3 µM); 12.5% in [6]; -17.1% in the experiment listed under Homo sapiens; 8.42% in experiment [7]; 15.4% in [8]; -5.41% in [9].
As for `Cc1ccccc1C1(CNc2nnc(C)c(C)c2C#N)CCOCC1`, the PXC50 in experiment [10] (MAX_EFFECT 12.82660333) and in [10] (MAX_EFFECT 19.54225352) was under 4 each time. Besides, the Percent Effect in [1] is -3.65%; in experiment [2] it was 0%; in experiment [3] it was -11.2%; in experiment [4], 2.86%; in the experiment on Trypanosoma cruzi, -0.193%; in experiment [5] (33.3 µM), -0.952%. Also, the Percent Effect was 9.31% in experiment [6]; 19.4% in the experiment filed under Homo sapiens; 2.65% in [7]; 0% in experiment [8]; -3.83% in [9].
For the compound `O=C(NC1CCC1)[C@@H]1CCO[C@@H]2CCN(CCc3ccccc3)C[C@H]21`, the Percent Effect in experiment [1] is -2.5%; in experiment [2], 16.2%; in [3], -6.69%; in experiment [4], -3.15%; in the experiment on Trypanosoma cruzi, 4.3%; in experiment [5] (30 µM), 8.11%. The Percent Effect was 14.6% in experiment [5] (33.3 µM); 22.7% in [6]; 12% in the experiment listed under Homo sapiens; 8.91% in [7]; 18.3% in experiment [8]; -3.4% in [9].
